# C diff HTS: C. difficile growth inhibitors, primary screen, HTS; 86,000 tested, 0.25% active; AID 1259249, 2017; Clostridium difficile clinical isolate growth, OD600, 24 h; hits give low values; growth activity, negative = inhibition, % at 16 µg/mL (by protocol);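 active = mean growth activity at or below -80% and every replicate also at or below -80%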;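 also: 0% = DMSO wells and -100% = levofloxacin 16 µg/mL wells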
# Pf Dd2 inh: P. falciparum Dd2 growth inhibitors, primary screen, SYBR Green fluorescence, single dose replicates. AID 1159554, 2015. 72 h; hits give low values. activity change, % at 10 µM. 94,000 tested, 2.3% active; in the data active = activity change below about -80%
# T cruzi growth-1: T. cruzi intracellular proliferation inhibitors, primary screen, cell-based, beta-gal Tulahuen parasites, NIH3T3 host, luminescence; AID 624255, 2012; inhibition, % at 8.34 µM; T. cruzi beta-gal in NIH3T3, GalScreen luminescence, 90 h; 77,000 tested, 5.9% active;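 active = mean inhibition above about 93%, with at least 55% of replicates each passing it, limit read from the data, passing the limit was not always enough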
# T cruzi growth-2: T. cruzi intracellular proliferation inhibitors, confirmation, cell-based, NIH3T3 host, beta-gal parasite, luminescence, cherry-pick; inhibition, % at 8.35 µM; T. cruzi beta-gal in NIH3T3, GalScreen luminescence, 90 h; 5,600 tested, 72% active; shares compounds with T cruzi growth-1;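 active = mean replicate inhibition above about 95% and at least 55% of replicates individually reaching it, limit read from the data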
# T cruzi growth-3: inhibitors of intracellular T. cruzi replication, confirmation, NIH3T3 host cells, beta-gal parasites, cherry-pick, set 2. inhibition, % at 2.09 µM. AID 651740, 2012. 5,600 tested, 21% active. shares compounds with T cruzi growth-1. T. cruzi beta-gal in NIH3T3, GalScreen luminescence, 90 h;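 active = mean inhibition above about 95%, with at least 55% of replicates also reaching it, limit read from the data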;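 also: plate controls were neutral control median for no effect and positive control median for full effect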
# 3T3 cytotox: cytotoxicity in mouse NIH/3T3 fibroblasts, confirmation, cytotoxicity control for T. cruzi proliferation inhibitor project, cell-based, cherry-pick, single point; NIH/3T3 viability, CellTiter-Glo ATP luminescence, 90 h; 5,600 tested, 14% active; cytotoxicity (signal decrease), % at 8.35 µM; shares compounds with T cruzi growth-1;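 active = mean signal decrease across replicates above about 35% based on untreated-well scatter, with enough replicates individually passing, limit read from the data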;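 also: 0% = median of neutral control wells and 100% = median of positive control wells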
# 3T3 cytotox 2: NIH/3T3 fibroblast cytotoxicity, confirmation, cytotoxicity control, cell-based, cherry-pick, single point, set 2; 5,600 tested, 56% active; NIH/3T3 viability, CellTiter-Glo ATP luminescence, 90 h; inhibition, % at 24.9 µM; shares compounds with T cruzi growth-1;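 active = mean loss of cell viability signal at or above a set limit, and enough replicates individually reaching it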;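 also: 0% = median of neutral control wells and 100% = median of positive control wells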
# Starred values were filed as active, the others as inactive; ? = inconclusive; . = no result given. In the library only some 6.8% were active in any assay of this set; here they are far more common.
SMILES,C diff HTS,Pf Dd2 inh,T cruzi growth-1,T cruzi growth-2,T cruzi growth-3,3T3 cytotox,3T3 cytotox 2
O=C(c1ccc(F)cc1)N1CC[C@H]2[C@H](CO)Nc3ccc(-c4ccccc4F)cc3[C@H]21,19,-30,55,.,.,.,.
COc1ccccc1NC(=O)N[C@H]1CC[C@H](CCn2cc(C3(O)CCCC3)nn2)O[C@@H]1CO,.,-13,55,.,.,.,.
O=C(C[C@H]1CC[C@H]2[C@@H](COC[C@@H](O)CN2S(=O)(=O)c2cccc(Cl)c2)O1)NCc1ccncn1,.,3,27,.,.,.,.
CS(=O)(=O)Nc1ccc2c(c1)[C@H]1C[C@@H](CC(=O)NCc3ccccc3)O[C@H](CO)[C@H]1O2,.,16,21,.,.,.,.
C[C@H]1CN([C@@H](C)CO)C(=O)c2cccc(N(C)C)c2O[C@@H]1CN(C)C(=O)Nc1ccc(C(F)(F)F)cc1,2,-15,40,.,.,.,.
C[C@H]1CN([C@@H](C)CO)S(=O)(=O)c2ccc(C#CCN(C)C)cc2O[C@H]1CN(C)Cc1ccccc1F,-1,-45,100*,96*,45,8,34*
Cc1ccc(S(=O)(=O)N(C)C[C@@H]2Oc3cc(C#Cc4ccccc4)ccc3S(=O)(=O)N([C@H](C)CO)C[C@@H]2C)cc1,5,-43,.,.,.,.,.
CC(=O)N[C@H]1CC[C@@H](CC(=O)NCc2ccc(Cl)cc2)O[C@@H]1CO,1,-6,-13,.,.,.,.
C[C@@H]1CCCCO[C@H](CN(C)Cc2ccccc2)[C@@H](C)CN([C@@H](C)CO)C(=O)c2cc(NC(=O)CCCCCC(=O)Nc3ccccc3N)ccc2O1,1,-80,95,.,.,.,.
C[C@@H]1CN([C@@H](C)CO)C(=O)c2cc(NC(=O)Nc3ccc(C(F)(F)F)cc3)ccc2O[C@H]1CN(C)C(=O)NC1CCCCC1,2,-24,.,.,.,.,.
C[C@@H]1CCCCO[C@H](CN(C)Cc2ccc3c(c2)OCO3)[C@H](C)CN([C@H](C)CO)C(=O)c2cc(NC(=O)Nc3ccc(F)cc3)ccc2O1,2,-74,96*,103*,59,21,104*
C[C@@H]1CN([C@H](C)CO)C(=O)c2cc(NC(=O)Nc3ccc(F)cc3)ccc2O[C@@H](C)CCCCO[C@H]1CN(C)Cc1ccc2c(c1)OCO2,20,-71,87,.,.,.,.
C[C@H](CO)N1C[C@H](C)[C@H](CN(C)Cc2ccccc2)Oc2ccc(N(C)C)cc2CC1=O,7,48,-19,.,.,.,.
Cc1cccc(S(=O)(=O)N2C[C@H](O)COC[C@H]3O[C@H](CC(=O)Nc4ccc(-c5ccccc5)cc4)CC[C@@H]32)c1,5,-22,?,104*,74,23,99*
COc1ccccc1CNC(=O)C[C@H]1C[C@@H]2c3cc(NC(=O)c4ccc5c(c4)OCO5)ccc3O[C@@H]2[C@@H](CO)O1,-4,-22,18,.,.,.,.
C[C@@H]1CN([C@@H](C)CO)C(=O)c2cc(NC(=O)Nc3cccc4ccccc34)ccc2O[C@H]1CN(C)Cc1ccc(C(F)(F)F)cc1,-5,9,96*,106*,77,21,21
C[C@@H]1CN([C@H](C)CO)C(=O)c2cc(NS(=O)(=O)c3ccc(F)cc3)ccc2O[C@@H](C)CCCCO[C@@H]1CN(C)S(=O)(=O)c1ccc(Cl)cc1,21,-61,99,.,.,.,.
CO[C@@H]1CN(C)C(=O)c2cc(NC(=O)Nc3cc(F)ccc3F)ccc2OC[C@H](C)N(C(=O)c2ccccn2)C[C@H]1C,-3,12,-66,.,.,.,.
COc1cccc(S(=O)(=O)N(C)C[C@@H]2Oc3ncc(C#Cc4ccc(F)cc4)cc3C(=O)N([C@H](C)CO)C[C@@H]2C)c1,-2,-54,108*,103*,63,22,12
C[C@H](CO)N1C[C@H](C)[C@H](CN(C)S(C)(=O)=O)OCCCC[C@H](C)Oc2ccc(NC(=O)c3ccccc3)cc2C1=O,2,-31,87,.,.,.,.
N#C[C@@H]1[C@H](c2ccc(C#CC3CCCC3)cc2)[C@@H](CO)N1C(=O)Nc1ccc(F)cc1,-2,-9,98*,99*,95,2,107*
COCC(=O)N1CC2(C1)CN(Cc1cccc(OC)c1)[C@H](CO)c1c2c2ccc(OC)cc2n1C,-4,-4,.,.,.,.,.
Cc1noc(C)c1S(=O)(=O)Nc1ccc2c(c1)C(=O)N([C@H](C)CO)C[C@H](C)[C@@H](CN(C)Cc1ccc(C(=O)O)cc1)OCCCC[C@@H](C)O2,-4,28,21,.,.,.,.
C[C@@H]1CCCCO[C@@H](CN(C)C(=O)C2CCCCC2)[C@@H](C)CN([C@H](C)CO)C(=O)c2cc(NC(=O)Nc3ccc(C(F)(F)F)cc3)ccc2O1,3,-50,117*,87,63,30,26*
COc1ccccc1-c1ccc2c(c1)O[C@H](CN(C)C)[C@@H](C)CN([C@@H](C)CO)S2(=O)=O,-8,-7,106*,98*,36,13,46*
SMILES,C diff HTS,Pf Dd2 inh,T cruzi growth-1,T cruzi growth-2,T cruzi growth-3,3T3 cytotox,3T3 cytotox 2
C[C@@H]1CCCCO[C@@H](CN(C)S(=O)(=O)c2ccc(Cl)cc2)[C@H](C)CN([C@@H](C)CO)C(=O)c2cc(NS(=O)(=O)c3ccc(Cl)cc3)ccc2O1,5,1,61,.,.,.,.
CC(C)CC#Cc1ccc2c(c1)O[C@H](CN(C)C(=O)C1CC1)[C@H](C)CN([C@H](C)CO)S2(=O)=O,.,-38,81,.,.,.,.
C[C@H]1CN([C@@H](C)CO)C(=O)Cc2cc(NS(C)(=O)=O)ccc2O[C@H]1CN(C)Cc1ccc(-c2ccccc2)cc1,-24,-2,-16,.,.,.,.
CCCNC(=O)Nc1ccc2c(c1)C(=O)N(C)C[C@H](OC)[C@@H](C)CN(Cc1ccncc1)[C@@H](C)CO2,0,-14,-13,.,.,.,.
C[C@H](CO)N1C[C@H](C)[C@H](CN(C)Cc2ccncc2)Oc2cc(-c3ccccc3)ccc2S1(=O)=O,.,-40,95*,105*,99*,24,40*
COc1ccc2c3c(n(C)c2c1)[C@@H](CO)NCC31CN(Cc2ccccc2Cl)C1,8,-23,.,.,.,.,.
N#Cc1ccc(-c2ccc([C@H]3[C@@H](CO)N4CCCCN(C(=O)Nc5ccc(F)cc5)C[C@H]34)cc2)cc1,29,-49,98*,105*,105*,32,104*
C[C@H](CO)N1C[C@H](C)[C@@H](CN(C)C(=O)Nc2ccc(C(F)(F)F)cc2)Oc2ccc(NC(=O)Nc3ccc4c(c3)OCO4)cc2CC1=O,10,-23,30,.,.,.,.
C[C@H]1CCCCO[C@H](CN(C)CC2CCCCC2)[C@@H](C)CN([C@@H](C)CO)C(=O)c2cc(NC(=O)Nc3ccccc3)ccc2O1,5,-73,82,.,.,.,.
